Drawing on PubChem BioAssay AID1946 (Johns Hopkins Ion Channel Center, 2009), this text covers activity change vs negative control for 63 molecules.

The campaign covered roughly 2,400 compounds. About 180 (7.5%) were called active.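 Rule for the calls: active = readout below zero, meaning a drop past 3 SD under the dofetilide-free negative control mean; inactive = the rest.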 The full list was thinned out, with actives kept by preference.

The experiment deals with Potassium voltage-gated channel subfamily KQT member 2 (Rattus norvegicus) (UniProt O88943). The experiment can be described thus: rat KCNQ2 channel inhibition by compounds alone, confirmation, counter-screen for hERG block protector project, cell-based, CHO, FluxOR thallium flux (AID 1946). To be noted: CHO-KCNQ2 cells, FluxOR thallium flux fluorescence; at 10 µM; stronger effect = lower value; zero marks the 3-SD hit cutoff.
Chain of Potassium voltage-gated channel subfamily KQT member 2 (Rattus norvegicus) (O88943 whole entry, looked up): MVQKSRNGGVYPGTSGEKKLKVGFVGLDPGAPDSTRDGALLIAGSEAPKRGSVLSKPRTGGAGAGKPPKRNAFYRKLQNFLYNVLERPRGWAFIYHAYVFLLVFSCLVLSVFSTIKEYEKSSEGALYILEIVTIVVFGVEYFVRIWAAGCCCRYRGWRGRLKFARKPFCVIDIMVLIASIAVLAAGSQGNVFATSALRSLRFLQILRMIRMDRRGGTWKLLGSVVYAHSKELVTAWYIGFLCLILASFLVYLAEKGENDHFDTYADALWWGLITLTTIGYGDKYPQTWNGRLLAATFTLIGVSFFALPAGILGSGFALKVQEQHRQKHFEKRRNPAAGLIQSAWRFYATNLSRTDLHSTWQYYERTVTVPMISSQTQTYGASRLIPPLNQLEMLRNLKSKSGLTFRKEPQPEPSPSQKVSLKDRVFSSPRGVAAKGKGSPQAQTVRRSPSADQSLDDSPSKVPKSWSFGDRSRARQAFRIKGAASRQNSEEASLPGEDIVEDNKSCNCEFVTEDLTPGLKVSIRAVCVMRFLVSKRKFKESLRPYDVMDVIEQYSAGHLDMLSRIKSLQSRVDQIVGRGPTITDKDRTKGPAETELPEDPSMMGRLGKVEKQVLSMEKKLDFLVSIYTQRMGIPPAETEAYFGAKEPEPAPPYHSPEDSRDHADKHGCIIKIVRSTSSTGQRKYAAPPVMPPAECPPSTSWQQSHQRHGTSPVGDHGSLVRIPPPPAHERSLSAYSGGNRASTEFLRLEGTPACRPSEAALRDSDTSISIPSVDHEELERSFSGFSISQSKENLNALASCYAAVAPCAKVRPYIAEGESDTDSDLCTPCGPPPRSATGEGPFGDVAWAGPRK
`CC1CCCCC1n1c(=S)[nH]c2ccccc2c1=O` (stereo not drawn): the activity change vs negative control is 28% (inactive).
For `CC(C)C(=O)Nc1ccc(NC(=O)CCc2ccccc2)cn1`, the activity change vs negative control was -1.8% (active).
Regarding `Cc1ccc(Cc2c[nH]c(=S)s2)cc1`, the activity change vs negative control is 76.4% (inactive).
As for `S=c1[nH]cnc2scc(-c3ccc(Br)cc3)c12`, the figure is 28.5% (inactive); as for `Cc1ccc2[nH]c(=O)c(C(c3nnnn3C3CCCC3)N3CCCc4ccccc43)cc2c1` (stereo not drawn), 27.9% (inactive); as for `Cc1cc(C)n(-c2nc(NCCCN(C)C)c3c4c(sc3n2)CCCC4)n1`, -1.4% (active).
For the molecule `COC(=O)c1ccc(/C=C/c2ccc3cccc(OC)c3n2)cc1`, the activity change vs negative control is -0.2% (active).
As for `CN1N=C(C(=O)N2CCc3c([nH]c4ccccc34)C2c2c(F)cccc2Cl)CCC1=O` (stereo not drawn), the figure is 0.6% (inactive); as for `CC(CCc1ccccc1)NC(=S)NC(=O)c1ccco1` (stereo not drawn), 43% (inactive).
The figure for `CC1CCN(C(=S)NC(=O)c2ccc(C(C)(C)C)cc2)CC1` is 38.5% (inactive); for `C=CCn1c(O)c(N=NC(=S)Nc2ccc(OC)cc2)c2ccccc21` it is 39.5% (inactive).
As for `CC(C)NC(=O)Nc1n[nH]c(Nc2ccc(Cl)cc2)n1`, the figure is 34.6% (inactive); as for `COc1cccc(/C=N/Nc2nc3ccccc3[nH]2)c1O`, 24.7% (inactive).
For the molecule `Cn1c(O)c(N=NC(=S)Nc2ccccc2F)c2cc(S(=O)(=O)N3CCOCC3)ccc21`, the activity change vs negative control is 4% (inactive).
The figure for `CCC(C)c1ccccc1NC(=S)NC(=O)c1ccco1` (stereo not drawn) is 82% (inactive); for `S=c1nc(-c2ccc(Br)cc2)[nH]c2ccccc12` it is 122% (inactive).
The figure for `O=c1c2[nH]c3ccccc3c2nc2n1CCCS2` is 30.9% (inactive); for `O=C(CN1CCN(Cc2ccccc2)CC1)NCc1ccccc1Cl` it is 17.7% (inactive); for `O=C(CCN1C(=O)/C(=C/c2cccs2)SC1=S)Nc1cccc(C(=O)O)c1` it is 5.2% (inactive).
As for `COc1ccc(-c2cc(=O)oc3cc(OCC(C)=O)ccc23)cc1`, the figure is -6.4% (active).
Turning to `COc1cc2c(cc1OC)C(c1ccc([N+](=O)[O-])cc1)N(C(C)=O)CC2` (stereo not drawn), the activity change vs negative control was -4% (active).
As for `Cc1csc(NC(=S)NC(=O)c2ccccc2)n1`, the figure is 36.6% (inactive); as for `O=C(NC(=S)Nc1ccccc1)c1csnn1`, 105% (inactive).
Regarding `Cc1ccc2cc(CN(CCCN(C)C)C(=S)NCc3ccccc3)c(=O)[nH]c2c1C`, the activity change vs negative control is -0.3% (active).
The figure for `O=C(NCC1CCCO1)c1ccc2c(=O)n(Cc3ccco3)c(SCC(=O)N3CCCC3)nc2c1` (stereo not drawn) is 32.7% (inactive).
As for `Cn1ncc2c(NNC(=O)c3ccc(O)cc3)ncnc21`, the figure is -3.1% (active); as for `CCOc1cc(N2CCOCC2)c(OCC)cc1NC(=O)Cn1nc(C)c([N+](=O)[O-])c1C`, 12.9% (inactive); as for `CC(=O)Nc1ccccc1C(=O)C(=O)Nc1ccc(Cl)cc1`, 5.3% (inactive).
The figure for `O=C(NC(=S)Nc1nc(-c2ccc([N+](=O)[O-])cc2)cs1)c1ccco1` is 42% (inactive); for `O=C(NC(=S)N1CCc2ccccc21)c1ccc(Br)o1` it is 41% (inactive).
Consider `Cc1cc(C(=O)NP(=O)(N2CCOCC2)N2CCOCC2)c(C)n1-c1ccc(Br)cc1`, for which the activity change vs negative control is -0.1% (active).
As for `Cc1nc2ccc(C(=O)O)cc2[nH]1`, the figure is 11.1% (inactive); as for `O=C1C(=O)N(CCN2CCOCC2)C(c2cccnc2)/C1=C(/O)c1ccc(Cl)cc1` (stereo not drawn), 6.1% (inactive).
As for `Cc1ccc(NC(=S)NC(=O)c2ccc(-c3ccccc3)cc2)cc1`, the figure is 10.9% (inactive); as for `COc1ccc(C(=O)O)cc1S(=O)(=O)Nc1cccc(C(F)(F)F)c1`, 8% (inactive).
The figure for `COc1cccc2cc(-c3nc4ccccc4[nH]3)c(=O)oc12` is -9.4% (active).
As to `CC(C)Cn1c(=S)[nH]c2cc(Cl)ccc21`, the activity change vs negative control was 21% (inactive).
Turning to `CCOC(=O)/C(C)=N/NC(=O)c1ccc([N+](=O)[O-])cc1`, the activity change vs negative control was 40.5% (inactive).
The figure for `Cc1nc(-c2ccccc2)cn(O)c1=O` is 20.4% (inactive); for `O=C(/C=C/c1ccccc1)Nc1ccc(S(=O)(=O)N2CCOCC2)cc1` it is 2% (inactive).
Take `C/C(=N\NC(N)=S)c1ccncc1`: the activity change vs negative control was 19.1% (inactive).
Consider `Oc1c(N=NC(=S)Nc2ccccc2F)c2ccccc2n1Cc1ccccc1F`, for which the activity change vs negative control was 10.9% (inactive).
The figure for `CC(C)(C)c1ccc(/C=C/C(=O)N2CCCCC2)cc1` is 32.8% (inactive).
As for `Cc1nn(Cc2ccccc2)c2c1C(c1cccnc1)C(C#N)=C(N)O2` (stereo not drawn), the figure is 12.9% (inactive).
The figure for `CCN(CC)c1ccc(/C=c2\sc3nnc(-c4ccccc4Cl)n3c2=O)cc1` is -3.9% (active); for `COc1ccc(C(=O)NNC(=O)C(=O)Nc2cccc3ccccc23)cc1` it is 80.5% (inactive).
`N/C(=N\OS(=O)(=O)c1cccc([N+](=O)[O-])c1)c1ccncc1`: the activity change vs negative control is 29.1% (inactive).
As to `O=C(O)CSc1nc2ccccc2nc1Cc1ccccc1F`, the activity change vs negative control was 29.1% (inactive).
Regarding `O=C(NC(=S)N1CCc2ccccc21)c1ccccc1Cl`, the activity change vs negative control is 93% (inactive).
As for `Cc1nn(C(=O)CNC(=O)c2ccccc2)c(C)c1C`, the figure is 46.6% (inactive); as for `CCOc1ccc(NC(=S)NC(=O)c2ccco2)cc1`, 37.5% (inactive).
For the molecule `COc1ccc(/C=C/C(=O)Nc2ccccc2C(=O)O)cc1`, the activity change vs negative control was 27.2% (inactive).
`O=C(Nc1cccc2[nH]ncc12)c1ccc(F)cc1`: the activity change vs negative control is -2.9% (active).
As for `CCOC(=O)Cc1csc(NC(=S)NC(=O)C(C)(C)C)n1`, the activity change vs negative control is 28.2% (inactive).
The figure for `O=c1cc(-c2ccccc2)nc2c(-c3ccccc3)c(C(F)(F)F)[nH]n12` is 81.1% (inactive).
As for `O=C(COC(=O)C1CCC(=O)N1)Nc1ccc(Oc2ccccc2)cc1` (stereo not drawn), the figure is 10.5% (inactive); as for `CC(NC(=O)NC1CCCCC1)c1ccccc1` (stereo not drawn), 57.6% (inactive); as for `COc1ccc(-c2nc(=S)c3ccc4ccccc4c3[nH]2)cc1`, 74.5% (inactive).
As for `Cc1ccc(/C=C(\NC(=O)c2ccccc2)C(=O)N2CCCCC2)cc1`, the figure is -1.3% (active); as for `Cn1c(=S)[nH]c2scc(-c3cccs3)c2c1=O`, 93.4% (inactive).
For the molecule `CSc1nc2sc3c(c2c(=S)[nH]1)CC(C)(C)OC3`, the activity change vs negative control was 95% (inactive).
As to `COc1ccc(OCC(=O)NNC(=O)C(=O)Nc2cc(OC)ccc2OC)cc1`, the activity change vs negative control was 38.9% (inactive).
The figure for `Cn1c(O)c(N=Nc2nc(-c3ccccc3)cs2)c2ccccc21` is 90.8% (inactive).
